Structures are written as SMILES. The campaign covered roughly 1,100 compounds. About 390 (35%) were called active. Not shown: some 30% with an inconclusive outcome. Calls come from the whole dose curve; as a rule, active = well fitted inhibition curve with a large enough effect; inconclusive = small, poorly fitted or top-dose-only effect; inactive = flat fitted curve, though single readings scatter. The list shows a part of the results. Entries that show only a call come without a potency.
Potency is the fitted concentration of half-maximal effect.

For the assay, the target named is Luciferin 4-monooxygenase (Photinus pyralis) (UniProt P08659). Put plainly: qHTS of Nrf2 Activators: Hit Validation in Secondary FLuc Assay. Note: nearly all actives have a fitted effect of over 65% in size. The settings on record: firefly luciferase inhibition counter-screen, luminescence; series mostly up to 57.5 µM. In a few lines: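 Purified firefly luciferase is tested for inhibition by compounds in the presence of its substrates, ATP and D-luciferin, each at Km. Inhibition marks likely false positives arising from reporter-enzyme stabilization.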
`O=C(CN1CCN(Cc2ccccc2Cl)CC1)N/N=C/C=C/c1ccco1`: the Potency result was “inactive”.

As for `O=C(/C(C=Nc1cccc(C(F)(F)F)c1)=C(/O)c1ccco1)C(F)(F)F`, the Potency was 13.5 µM (active).

Turning to `O=[N+]([O-])c1cnccc1-n1nnc2ccccc21`, the Potency result is “inactive”.

For the compound `C/C(=N\NC(=O)c1cccc(S(=O)(=O)N2CCCC2)c1)c1ccco1`, the Potency entry is “inactive”.

Take `O=C(NC(=S)Nc1cccc2cccnc12)c1cccs1`: the Potency was 0.953 µM (active).

`O=C(Nc1ccccc1[N+](=O)[O-])C1COc2ccccc2O1` (stereo not given): the Potency is 3.01 µM (active).

On to `COCCN(C(=O)COC(=O)/C=C/c1ccccc1Cl)c1c(N)n(Cc2ccccc2)c(=O)[nH]c1=O`, for which the Potency result is “inactive”.

For the compound `CN1CCN(C(=O)CCN2C(=O)/C(=C/c3cccc(Br)c3)SC2=S)CC1`, the Potency result was “inactive”.

Turning to `Cc1cc(NCc2ccco2)n2c(nc3ccccc32)c1C#N`, the Potency entry was “inactive”.

Take `O=C(Nc1c(Br)cc2c(c1Br)Cc1ccccc1-2)C(F)(F)F`: the Potency entry is “inactive”.

As for `COc1ccc(-c2csc3nc(-c4cccnc4)nc(Cl)c23)cc1OC`, the Potency is 12 µM (active).

With `O=C(Nc1cc(Br)ccc1O)c1cnn2c(C(F)F)cc(C3CC3)nc12`, the Potency result is “inactive”.

For `O=C(Nc1cc(Cl)ccc1-n1cncn1)c1ccco1`, the Potency entry is “inactive”.

Regarding `Cc1ccc([N+](=O)[O-])cc1NC(=O)c1ccccc1`, the Potency result was “inactive”.

For the compound `O=C(Nc1ccccc1)c1nc[nH]c1C(=O)Nc1ccccc1F`, the Potency entry was “inactive”.

Turning to `c1ccc(CNc2nc(NCc3ccco3)nc(N3CCOCC3)n2)cc1`, the Potency result was “inactive”.

Consider `Cc1sc2c(c1C)C(=O)NC(c1ccccc1F)N2` (stereo not given), for which the Potency is 2.39 µM (active).

On to `Oc1ccccc1C=NN=Cc1c(O)ccc2ccccc12`, for which the Potency is 3.01 µM (active).

As to `O=C(Nc1ccccc1)Nc1cccc2nsnc12`, the Potency was 2.69 µM (active).

As to `CN(C)c1oc(/C=C/c2ccccc2)nc1C#N`, the Potency is 8.49 µM (active).

For `COC(=O)c1ccc2nc(-c3cccc(Cl)c3)c(Cc3ccccc3OC)n2c1`, the Potency is 15.1 µM (active).

Consider `O=C(/C=C/c1ccco1)Nc1ccc(Cl)c(-c2nc3cc(Cl)ccc3o2)c1`, for which the Potency is 10.7 µM (active).

On to `O=[N+]([O-])c1ccc(/C=[N+](\[O-])[C@@H]2CCCC[C@@H]2/[N+]([O-])=C/c2ccc([N+](=O)[O-])o2)o1`, for which the Potency entry is “inactive”.

For `CNC(=O)C1CCN(S(=O)(=O)c2c(C)noc2/C=C/c2ccccc2F)CC1`, the Potency entry was “inactive”.

Take `CCCN(C(=O)c1ccco1)c1nnc(-c2ccccc2C)s1`: the Potency is 6.75 µM (active).

Consider `C/C(=N\NC(=S)Nc1cccc(C)c1)c1ccco1`, for which the Potency was 7.57 µM (active).

Turning to `Cc1sc2ncnc(Sc3nnnn3-c3ccccc3)c2c1C`, the Potency entry is “inactive”.

Regarding `CCc1nc(N)c(C#N)c(-c2ccco2)c1C`, the Potency result is “inactive”.

As for `O=C(CSc1ncnc2sc3c(c12)CCCC3)c1ccco1`, the Potency was 2.69 µM (active).

For the compound `Oc1ccccc1-c1csc(-c2ccccc2)n1`, the Potency was 1.69 µM (active).

For the origin of these results see PubChem BioAssay AID651597 (National Center for Advancing Translational Sciences (NCATS), 2012).
